# Assay outcomes deposited in PubChem BioAssay by The Scripps Research Institute Molecular Screening Center.
# In the library only some 1.7% were active in any assay of this set; here they are far more common.
# Fam108B counter – blocks mouse Fam108B hydrolase in RBBP9 counter-screen; recombinant Fam108B, FP-Rh probe fluorescence polarization; inhibition, % at 9.51 µM; hit rate 0.33% among 300,000; AID 1947;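 active means inhibition above the screen mean inhibition plus 3 SD, computed separately per campaign, cut at about 18% in these data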;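 further: inhibitors lower polarization as less probe binds the enzyme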
# PAD4 FP inh – inhibitors of human PAD4. recombinant PAD4, RCA probe fluorescence polarization. hit rate 0.41% among 330,000. Q9UM07. AID 485272. inhibition, % at 6.36 µM;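 active means percent inhibition above a cutoff equal to the mean of all tested compounds plus 3 SD, cut at about 15% in these data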;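 further: 0% = PAD4 with RCA probe and DMSO and 100% = probe without PAD4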
# PME-1 primary – PME-1 (human) inhibition; Q9Y570; recombinant PME-1, FP-Rh probe fluorescence polarization; inhibition, % at 5.9 µM; hit rate 0.53% among 320,000; AID 2130;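 active means inhibition above the campaign mean of all compounds plus 3 SD, cut at about 26% in these data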;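 further: competitive labeling of PME-1 active site by serine hydrolase directed probe; 0% = PME-1 with DMSO and 100% = wells lacking PME-1 enzyme; inhibitors block probe labeling so polarization falls and inhibition rises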
# GSTO1 inh – counter-screen for RBBP9 inhibitors: inhibitors of human GSTO1; inhibition, % at 5.96 µM; AID 1974; hit rate 1.1% among 300,000; P78417; recombinant GSTO1, activity-based probe fluorescence polarization;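 active means inhibition above the campaign mean inhibition plus 3 SD, cut at about 35% in these data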;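 further: 0% = GSTO1-1 with DMSO and 100% = wells lacking GSTO1-1 enzyme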
# Target sequence (P78417 whole entry, looked up): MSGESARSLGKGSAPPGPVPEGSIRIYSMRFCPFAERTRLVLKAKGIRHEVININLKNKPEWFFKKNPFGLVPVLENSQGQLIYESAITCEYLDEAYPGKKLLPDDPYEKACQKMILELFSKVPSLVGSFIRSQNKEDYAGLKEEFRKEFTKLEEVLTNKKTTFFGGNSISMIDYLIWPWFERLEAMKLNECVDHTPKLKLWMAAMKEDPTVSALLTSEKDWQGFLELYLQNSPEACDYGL
# LYPLA1 inh – LYPLA1 (human) inhibition in PME1 counter-screen | O75608 | recombinant LYPLA1, FP-Rh probe fluorescence polarization | inhibition, % at 5.9 µM | hit rate 0.16% among 320,000;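 active means inhibition above the mean of all tested compounds plus 3 SD, set per campaign, cut at about 14% in these data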;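 further: inhibitors block serine hydrolase probe labeling of LYPLA1 so polarization falls; 0% = enzyme with DMSO and 100% = wells lacking LYPLA1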
# Target sequence (O75608 whole entry, looked up): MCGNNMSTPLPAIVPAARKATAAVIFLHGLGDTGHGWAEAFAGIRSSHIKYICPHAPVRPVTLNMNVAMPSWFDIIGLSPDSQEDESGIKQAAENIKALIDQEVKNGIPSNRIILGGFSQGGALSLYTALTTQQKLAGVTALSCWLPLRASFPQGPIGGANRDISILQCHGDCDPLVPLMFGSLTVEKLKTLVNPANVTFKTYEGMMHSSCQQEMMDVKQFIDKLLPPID
# LYPLA2 counter – blocks human lysophospholipase 2, a PME1 counter-screen | hit rate 0.38% among 320,000 | recombinant LYPLA2, FP-Rh probe fluorescence polarization | inhibition, % at 5.9 µM | O95372;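 active means inhibition above the screen-wide mean plus 3 SD, limit set per campaign, cut at about 26% in these data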;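 further: 0% = LYPLA2 with DMSO and 100% = wells lacking LYPLA2 enzyme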
# Target sequence (O95372 whole entry, looked up): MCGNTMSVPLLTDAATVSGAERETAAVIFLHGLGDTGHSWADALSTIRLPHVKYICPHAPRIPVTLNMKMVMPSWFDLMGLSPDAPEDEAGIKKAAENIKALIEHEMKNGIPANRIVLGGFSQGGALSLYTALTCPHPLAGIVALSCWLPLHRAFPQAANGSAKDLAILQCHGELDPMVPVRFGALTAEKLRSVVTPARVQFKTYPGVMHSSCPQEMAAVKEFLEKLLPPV
# LYPLA2 conf – LYPLA2 (human) inhibition, confirmation counter-screen; recombinant LYPLA2, FP-Rh probe fluorescence polarization; shares compounds with LYPLA2 counter; hit rate 72% among 1,100; AID 2232; inhibition, % at 5.9 µM;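 active means mean inhibition across replicates above the hit cutoff set in the primary screen, cut at about 26% in these data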;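 further: blocked labeling of the enzyme by serine hydrolase FP-Rh probe lowers polarization; 0% = enzyme with DMSO and 100% = wells lacking LYPLA2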
# LYPLA2 gel ABPP – LYPLA2 (human) inhibition, late stage results | rhLYPLA2 in mouse brain proteome, gel ABPP FP-Rh | shares compounds with LYPLA2 counter | inhibition, % at 20 µM | hit rate 30% among 150;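 active means inhibition of LYPLA2 enzyme probe labeling above about 50%, limit read from the data; inactive means inhibition below that limit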;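 further: loss of FP-Rh probe labeling of the LYPLA2 gel band measured as band density; 0% = DMSO only control band and 100% = blank gel background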
# * marks the source's active call; other numbers are inactive results; nt = no result shown.
SMILES,Fam108B counter,PAD4 FP inh,PME-1 primary,GSTO1 inh,LYPLA1 inh,LYPLA2 counter,LYPLA2 conf,others
Cc1cc(=O)oc2cc(Oc3ccc([N+](=O)[O-])cc3[N+](=O)[O-])ccc12,5.2,7.3,9.9,6.6,6.4,36.5*,40.5*,
CCN(CC)S(=O)(=O)c1ccc(N2CCOCC2)c(NC(=O)CNCCc2ccccc2)c1,-0.3,-2.3,6.4,-2.2,0.1,53.0*,57.6*,LYPLA2 gel ABPP=16.0
CCCCCN(C(=O)CCC(=O)OC(C)C(=O)c1ccc(Cl)cc1)c1c(N)n(CCCC)c(=O)[nH]c1=O (centres undefined),3.8,-6.9,-3.8,0.5,-0.3,3.7,nt,
CCC(=O)c1ccc(N2CCN(C(=O)c3ccc(Br)cc3)CC2)c(F)c1,-1.9,-5.6,2.3,-6.6,3.4,29.6*,47.5*,
O=C(c1ccc(CNc2c(N3CCCC3)c(=O)c2=O)cc1)N1CC=C(c2ccccc2)CC1,3.0,2.0,6.9,7.7,11.9,47.0*,52.5*,LYPLA2 gel ABPP=21.0
CC(=O)c1ccc(N2CCN(c3ccc(C(F)(F)F)cn3)CC2)cc1,0.1,-0.7,7.2,4.0,0.8,45.5*,41.5*,
Cc1ccc(C(=O)O)cc1NC(=S)NC(=O)c1ccc(COc2ccccc2)cc1,-4.3,1.8,-8.1,-8.9,3.9,46.3*,51.4*,LYPLA2 gel ABPP=23.0
COc1ccc(CCn2c(C)cc(C(=O)CSc3nnc(N)s3)c2C)cc1,1.1,-3.8,-7.2,-2.7,-1.3,-5.0,nt,
Cc1cc(C)cc(NC(=O)CN2C(=O)COc3ccc(S(=O)(=O)N4CCCC4)cc32)c1,0.0,-1.3,-0.8,1.0,1.3,37.2*,33.4*,
COc1ccccc1-n1cc(C(=O)NCC(=O)N2CCN(c3ccccc3)CC2)c2ccccc2c1=O,-1.2,-1.2,0.0,-1.3,4.4,36.6*,26.8*,
Cc1ncc([N+](=O)[O-])n1CC(=O)Nc1ccccc1F,15.8,4.0,0.7,1.6,-0.8,27.6*,26.6*,
Cc1ccc(-n2c(C)cc(/C=C3/SC(=O)N(CC(=O)N4CCOCC4)C3=O)c2C)nc1,-0.4,-4.4,-0.3,-1.8,2.4,4.6,nt,
CN1CCN(S(=O)(=O)c2ccc(Sc3nnnn3-c3ccccc3)c([N+](=O)[O-])c2)CC1,4.0,1.8,0.6,6.2,3.6,3.3,nt,
Cc1cc(C)c[n+](-c2nc3ccccc3nc2[N-]S(=O)(=O)c2ccc(Cl)cc2)c1,-1.7,4.9,8.4,9.8,-5.3,1.3,nt,
CC1Oc2ccccc2N(CC(=O)N2CCCC2)C1=O (centres undefined),-2.3,-1.6,-5.8,11.0,1.1,-0.3,nt,
O=Cc1cccc(Oc2ccc([N+](=O)[O-])cc2[N+](=O)[O-])c1,-2.6,0.5,5.9,5.3,0.1,41.5*,27.2*,
O=c1oc2cc(O)ccc2c2ccccc12,3.4,1.6,5.5,-3.1,-0.3,3.8,nt,
CCc1cc(/C(Cc2ccccn2)=N\O)c(O)cc1O,9.6,2.1,9.9,-2.1,1.9,8.8,nt,
N#Cc1cnn2c3c(cnc12)C(=O)N1CCc2ccccc2C1C3 (centres undefined),0.4,0.2,-0.1,8.1,9.7,42.4*,44.1*,
NC(=S)Nc1cccc2cccnc12,3.0,-1.3,0.0,25.7,2.5,9.0,nt,
O=C(O)C1OC(Oc2c(-c3ccc(O)c(O)c3)oc3cc(O)cc(O)c3c2=O)C(O)C(O)C1O (centres undefined),-3.2,-3.8,-18.5,33.7,-7.2,-12.3,nt,
O=C(c1ccc(N2CCN(C(=O)c3ccc(F)c(F)c3)CC2)cc1)c1cccc(F)c1,4.3,-0.5,5.4,-6.4,-3.6,32.1*,33.2*,
CCN(c1ccccc1)S(=O)(=O)c1cc(C(=O)NCC(c2ccco2)N2CCCCC2)ccc1C (centres undefined),nt,-8.9,nt,nt,nt,nt,nt,
Cc1cccc(-c2nnc3n2N=C(c2ccccc2)CS3)c1,-0.6,-0.7,5.2,1.8,6.2,12.8,nt,
O=C(Nc1ccc(Oc2ccccc2)cc1)C1CCN(c2c3c(nc4ncnn24)CCC3)CC1,-1.4,1.6,-0.9,-3.9,-1.7,27.6*,21.8,
SMILES,Fam108B counter,PAD4 FP inh,PME-1 primary,GSTO1 inh,LYPLA1 inh,LYPLA2 counter,LYPLA2 conf,others
O=C(ON=C1CCN(c2ccc([N+](=O)[O-])cc2)CC1)c1ccccc1,-3.7,-1.1,-2.7,3.4,3.6,36.6*,35.4*,
CC(C)(Oc1ccc(Cl)cc1)C(=O)NC1=NN(c2ccccc2)C(=O)C1,6.9,-9.1,6.4,18.7,2.6,9.2,nt,
COCCN(C(=O)c1cc2c(s1)CCC2)c1c(N)n(CC(C)C)c(=O)[nH]c1=O,nt,1.8,1.3,nt,-2.8,7.9,nt,
CCOC(=O)N1CCN(S(=O)(=O)c2ccc(OC)c(C(=O)N3CCCCC3)c2)CC1,0.4,3.1,2.9,5.2,0.3,5.6,nt,
O=C(NC(=S)Nn1cnnc1)c1cccc(Br)c1,-1.3,-0.8,-0.2,2.6,-0.5,3.0,nt,
CC(=O)Nc1ccc(NC(=O)c2cc([N+](=O)[O-])cc([N+](=O)[O-])c2)cc1,-0.5,-3.9,8.3,1.1,2.0,0.3,nt,
O=C(Nc1ncccc1O)c1cccc(S(=O)(=O)N2CCc3ccccc32)c1,4.2,0.8,-2.4,-2.5,-1.5,26.5*,-5.2,
COC(=O)[C@@H](NC(=O)N1CCC(Cc2ccccc2)CC1)C(C)C,-5.1,-2.3,6.8,9.9,0.3,-5.4,nt,
CC(=O)c1ccc(-n2c(CCC(=O)O)ccc2-c2ccc(Br)cc2)cc1,-1.7,-5.2,1.7,7.6,-5.4,-5.1,nt,
CCN(CCO)c1nc(SC)nc2c1sc1nc(-c3ccco3)c3c(c12)CCC3,5.2,-1.8,-4.6,0.5,-5.1,0.3,nt,
COc1ccc(OC)c(-c2cc(C(=O)Nc3c(C)nn(Cc4ccc(Cl)cc4)c3C)no2)c1,-13.7,0.3,-10.8,-11.8,11.8,44.4*,86.9*,LYPLA2 gel ABPP=45.0
COc1ccc(Oc2coc3cc(OC(=O)c4cccs4)ccc3c2=O)cc1,-11.4,-7.3,-1.0,-9.3,4.1,40.5*,46.4*,
O=C(OCCN1CCN(C2=NS(=O)(=O)c3ccccc32)CC1)c1ccccc1F,-0.5,-1.3,4.2,0.7,-2.5,0.8,nt,
C=CCn1c(O)c(N=NC(=S)Nc2cccc(OC)c2)c2ccccc21,7.1,-3.3,6.4,-2.1,13.3,10.4,nt,
O=[N+]([O-])c1ccc(Oc2ccc(-c3nnco3)cc2)c(Cl)c1,-3.0,0.4,1.5,-2.0,11.4,32.5*,22.1,
COc1cc(/C=N/Nc2nc3ccccc3s2)ccc1OC(=O)c1ccccc1F,2.7,-1.7,18.3,4.0,-11.9,5.2,nt,
COc1ccc(C2NS(=O)(=O)N=C2N)cc1 (centres undefined),3.7,-4.7,1.9,-3.1,4.4,32.1*,-6.7,
COc1cccc(N2CCN(C(=O)c3cc(-c4ccccc4)nc4c3cnn4C(C)C)CC2)c1,nt,-0.4,nt,nt,nt,nt,nt,
